Measured values: ChEMBL document CHEMBL4513216, “Probing the Open Global Health Chemical Diversity Library for Multistage-Active Starting Points for Next-Generation Antimalarials” (ACS Infect Dis, 2020)
The whole screen tested about 68,000 compounds, of which about 2,700 (4%) showed an effect of 50% or more. The sample holds strong results, similar compounds and a random draw of the others, so the mix is not that of the screen.

These compounds were tested on Plasmodium berghei (assay: Screen against P. berghei liver stage (PbLuc), transformed with Luciferase, at 2uM). Details: tested at 2 uM.
Type: functional, HepG2

| SMILES | INHIBITION [%] |
| --- | --- |
| O=C(CCN1C[C@@H]2CC[C@H]1CN(c1ncccn1)C2)NCc1ccco1 | 22.27 |
| Cn1ncc2c1C(COCC1CC1)CN(C(=O)Cc1ccsc1)C2 (stereo not given) | 22.16 |
| Cc1ccoc1C(=O)N1C[C@@H]2[C@@H](C1)OCC(=O)N2Cc1cccnc1 | -2.91 |
| COc1cccc(S(=O)(=O)NC(=O)COC2CCCC2)c1 | 65.77 |
| COc1nc2ccn(CCNc3cc(C)ccn3)c(=O)c2cc1C#N | 55.39 |
| CCN(CCNC(=O)C1CCN(C(C)=O)CC1)c1ccccc1C | 31.13 |
| CCS(=O)(=O)N1CCC(c2nnc(C3CC3)o2)CC1 | 54.82 |
| CCOCCCNC(=O)c1nc2c(s1)CCCN2c1ccc(C)nn1 | -14.63 |
| COc1cccn(CC(=O)N(C)CCC2CCOCC2)c1=O | 69.67 |
| Nc1nc(NCCc2[nH]nc3c2CCCC3)cc(N2CCOCC2)n1 | 67.28 |
| O=C(Cc1ccc2c(c1)OCO2)N1CCCN(c2ccccc2)CC1 | -50.86 |
| CN(Cc1cnn(C)c1)C(=O)NCc1cc(Br)cs1 | 31.78 |
| CCN1CC(COc2ccc(OC)cc2)Oc2ccncc2S1(=O)=O (stereo not given) | 18.99 |
| Fc1ccccc1C1(CNC2CCOC3(CCOCC3)C2)CCCC1 (stereo not given) | -27.61 |
| Cc1nnc(CSc2ccccn2)o1 | -43.6 |
| COc1cccn(CC(=O)N2CCCC3(CCCCC3)C2)c1=O | 26.14 |
| CC1=Nc2c(c(=O)[nH]n2C(C)C)C(c2ccc3c(c2)n(C)c(=O)n3C)S1 (stereo not given) | 53.71 |
| CCn1nccc1CNc1nc(N)nc2c1nc(C)n2C | 14.79 |
| COCCC1(CNC(=O)NCC2CCCS2)CCCC1 (stereo not given) | 55.39 |
| CC(C)c1noc(CCC(=O)NC2CCS(=O)(=O)C2)n1 (stereo not given) | 17.19 |
| CC(C)=CCCC(C)CN1CCC(n2cc(C(=O)NCCO)nn2)CC1 (stereo not given) | 48.93 |
| CS(=O)(=O)N1CC2(CCN(C(=O)c3ccncc3)CC2)c2ccccc21 | 9.53 |
| COc1ccnc(N2CCN(C(=O)c3csc(C)n3)CC2)n1 | -2.99 |
| Cc1cc(C)n(CCC2CC(=O)Nc3cc(O)c(C)cc32)n1 (stereo not given) | -32.52 |
| CCc1nc(C2CCCN(C(=O)C3=NN(C(C)C)C(=O)CC3)C2)no1 (stereo not given) | 52.08 |
| CCn1nc(C)c2c1cnn2CCNS(=O)(=O)c1ccccc1 | 0.36 |
| Cc1ncc(CN(C)C(=O)Nc2cccc(N3CCOC3=O)c2)s1 | -127.85 |

| SMILES | INHIBITION [%] |
| --- | --- |
| Cc1nc(CN2CCC(N3CCN(C)C3=O)CC2)no1 | 40.17 |
| Cc1nccn1C1CCCN(C(=O)c2ccc3nncn3c2)C1 (stereo not given) | 47.87 |
| CCn1ncc(CN2CCN(C(=O)Cn3cc(Br)c(C)n3)CC2)c1C | -22.24 |
| Cc1ccoc1C(=O)N1C[C@@H](OCC2CC2)[C@H]2OCCC[C@H]21 | 8.25 |
| Cn1c(C(F)(F)F)nn(CCNC(=O)Nc2ccccc2Cl)c1=O | 64.74 |
| Cn1cc(N2CC3(COCCN(Cc4ccsc4)C3)OCC2=O)cn1 (stereo not given) | -17.88 |
| COc1ccc(C2CC(=O)Nc3c2nc2n3CCCC2)cc1O (stereo not given) | 24.29 |
| Cc1ccc2c(c1)C(=O)NCC1(CCN(C(=O)c3sccc3C)CC1)O2 | 46.15 |
| COc1ccc(C2(C(=O)N3C[C@@H](C(=O)O)[C@H](C(C)C)C3)CC2)cc1 | 17.2 |
| Cc1cc(CN2C[C@@H]3CC[C@H]2CN(C2Cc4ccccc4C2)C3)on1 | 17.28 |
| Cc1nnc(C2Cc3ccccc3CN2Cc2ncc(Cl)n2C)o1 (stereo not given) | 27.59 |
| CN(Cc1ccco1)Cc1cnc2n1CCN(c1ncccn1)CC2 | -6.14 |
| O=C(N[C@@H]1CCN(c2nc3ccccc3o2)C[C@H]1O)c1cnccn1 | 26.3 |
| CNC(=O)c1cccc(NC(=O)Cn2nc(-c3cccs3)oc2=O)c1 | 17.39 |
| CC(=O)N1CCC(C(=O)N(CC(F)F)c2cccc(Cl)c2)CC1 | 23.06 |
| c1cnn(CC2CCCN2c2ncnc3ccsc23)c1 (stereo not given) | -16.42 |
| CCc1c(C(=O)O)nnn1-c1ccc(C)cc1C | -54.75 |
| CNC(=O)c1ccccc1NCc1ncnn1C | 54.03 |
| Cc1nc(C)c(CC(=O)N2C[C@H]3CC[C@@H](C2)N(CC2CC2)C3)s1 | -38.36 |
| O=C1N(CC2CC2)CCCC1(O)CN1CCc2[nH]ncc2C1 (stereo not given) | 61.42 |
| CC1N(C)C(=O)COC12CCN(C(=O)CCc1ccccc1)CC2 (stereo not given) | 65.38 |
| Cc1ccc(-c2noc(CN3CC(n4cc(C)cn4)C3)n2)cc1 | -21.39 |
| Cc1cc(N2CCN(Cc3ccsc3)C(CCO)C2)nc(N)n1 (stereo not given) | 34 |
| Cc1nn(C)c(C)c1CCC(=O)NCC1(C(N)=O)CCOCC1 | 25.73 |
| COCC(c1cccc(C(F)(F)F)c1)N(C)C(=O)c1cc(C)n[nH]1 (stereo not given) | 51.21 |
| CC(=O)c1c(F)cccc1NCC(O)C(C)(C)C (stereo not given) | 53.44 |
| CCn1cnnc1CNC(=O)N1CCN(c2ccccc2OC)CC1 | 33.61 |

| SMILES | INHIBITION [%] |
| --- | --- |
| CC(C)CNc1nccc(-c2cnc3sc(Cl)cn3c2=O)n1 | -24.85 |
| O=S(=O)(NCC1(c2cccs2)CCOCC1)c1ccc2c(c1)OCCO2 | -12.08 |
| CC(C)CNC(=O)c1cn(C(C)C)cc2c(=O)[nH]nc1-2 | 55.52 |
| O=C(NC1CCCC1)N1CC[C@H]2[C@H]1CCN2c1nncs1 | 49.25 |
| CSCc1ccc(C(=O)NCCCNc2ccc(C(F)(F)F)cn2)cc1 | 6.77 |
| NS(=O)(=O)c1ccc(NCc2ccco2)c2ncccc12 | 7.3 |
| CCN(CC)C(CNC(=O)c1cccnc1-n1cncn1)c1ccsc1 (stereo not given) | 28.81 |
| O=C1[C@@H]2CCN(Cc3ccoc3)C[C@@H]2OCCN1Cc1cccnc1 | -32.67 |
| Cc1oc(-c2nc(C#N)c(N(C)C)o2)cc1S(=O)(=O)N1CCCC1 | -20.66 |
| NC(=O)CN1C(=O)CO[C@H]2CN(Cc3ccc(Cl)cc3)C[C@H]21 | 58.4 |
| Cc1ccc(CNCC2CNc3cc(C)nn3C2)cn1 (stereo not given) | 4.19 |
| Cc1c(Cl)c(CN2CCCC2Cn2cncn2)nc2ccccc12 (stereo not given) | -8.32 |
| Cn1cc(CN2C[C@H](N3CCOCC3)[C@@H]3OCCC[C@@H]32)cn1 | -3.36 |
| Cn1cc(CN2CCc3nc(-c4ccccn4)nc(O)c3C2)cn1 | -21.74 |
| CN(CC(=O)NCCC#N)C(c1ccccc1)c1ccccc1 | 21.71 |
| COc1ccc(CCC(=O)NCCN2CCC(c3cccs3)CC2)cc1 | 11.78 |
| c1cc(OCc2ccc3c(c2)OCO3)ccc1CNC1CC1 | 1.13 |
| Cn1cc(CN(CC2(O)CNCCOC2)C2CCCCC2)cn1 (stereo not given) | 0.17 |
| Cc1nc2cc(O)nn2c(C)c1CCC(=O)N(C)Cc1ccccc1 | 37.41 |
| CN(C)S(=O)(=O)N1CC[C@]2(O)CCN(c3ncccn3)C[C@@H]2C1 | 13.51 |
| COC(=O)[C@@H]1Cc2ncn(C)c2CN1S(=O)(=O)Cc1ccccc1 | 26.55 |
| COCc1cccc(NCc2cccnc2)c1 | -12.52 |
| CCn1ncc2c1CCCC2NCc1ccc(OC)c(F)c1 (stereo not given) | 57.81 |
| CCc1c(C(=O)N2CCOC(C)(C)C2)cnn1-c1ccccn1 | 61.63 |
| Cc1csc(N2CCN(C(=O)C(C)n3cncn3)CC2)n1 (stereo not given) | 4.18 |
| CC(=O)N1CCO[C@@H]2CN(S(=O)(=O)c3cccnc3)C[C@@H]2C1 | -37.03 |
| CC(C)(C)c1nccc(C2(c3ccccc3Cl)CCNCC2)n1 | 2.06 |

| SMILES | INHIBITION [%] |
| --- | --- |
| COCCS(=O)(=O)NC(C)c1cccc(C)c1C (stereo not given) | 16.38 |
| N#Cc1cc(F)ccc1Cn1cncn1 | -14.79 |
| Cn1cnc(S(=O)(=O)NCC2(O)CCc3ccccc32)c1 (stereo not given) | 30.34 |
| COC(=O)CCNC(=O)c1cnc(Cc2ccc(F)cc2)s1 | -9.47 |
| O=C(O)c1csc(S(=O)(=O)N2CCCc3cccc(OC(F)F)c32)c1 | -58.31 |
| CN(Cc1ccco1)C[C@@H]1OC[C@H]2CN(Cc3nccs3)CC[C@H]21 | 59.03 |
| CN(C)C(=O)[C@H]1C[C@H]2OCC[C@H]2N(Cc2ccc(F)cc2)C1 | 35.38 |
| O=S(=O)(CCN1CCOC(Cn2cccn2)C1)c1ccccc1 (stereo not given) | -34.9 |
| Oc1cc(-c2ccccn2)nc(C2CCN(Cc3ccncc3)CC2)n1 | -1.49 |
| Cc1nc2ccccc2nc1CN1CCCC1Cn1cncn1 (stereo not given) | 53.72 |
| CN(CC(C)(CO)CO)C(=O)Nc1cc(F)cc(Cl)c1 | -4.57 |
| Cn1cnnc1S(=O)(=O)C1CCN(C(=O)c2cccs2)CC1 | 25.55 |
| Cc1cccc2c1NC1(CCCC1)NC2=O | 19.81 |
| COc1cc(C2c3c(n[nH]c3C)N=C3COC(=O)C32)cc2c1OCO2 (stereo not given) | -41.64 |
| CN(Cc1ccc2c(c1)OCO2)C(=O)NCCc1cnn(C)c1 | -0.12 |
| Nc1cc2c(nn1)CCN(C(=O)C1CCc3ccccc31)C2 (stereo not given) | 16.89 |
| c1cncc(CNCCc2cccs2)c1 | -10.44 |
| COc1cccc(NC(=O)NCc2cnn(C)c2)c1 | 7.33 |
| COCCN1C=NC2(CCC(C(=O)Nc3ccc(C)cc3)CC2)C1=O (stereo not given) | -76.06 |
| Cc1nn(Cc2ccc(C(=O)NCCCN3CCCC3=O)o2)c(C)c1Cl | 26.37 |
| COCc1nnc(C(=O)N(C)Cc2ccc(OC)cc2)o1 | 14.55 |
| O=C(NCCc1ccccc1)N1C[C@@H]2C[C@H](C(=O)N3CCCC3)[C@H](C1)O2 | -0.89 |
| O=C(N[C@H]1COC[C@@H]1N1CCCC1)c1c[nH]nc1C1CCCCC1 | 77.54 |
| O=S(=O)(NCCCn1cncn1)c1ccc2c(c1)OCCCO2 | -56.09 |
